Assay outcomes: PubChem, The Scripps Research Institute Molecular Screening Center
GPR151 ag = human GPR151 activation; activation, % at 11.2 µM; actives 1% (n = 650,000); AID 1508602; Q8TDV0; PathHunter beta-arrestin GPR151 cells, luminescence; in the data active = activation above about 4.9%;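 note: 0% = median of compound wells and 100% = cells with positive control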
TEAD-YAP inh = TEAD-YAP interaction inhibition. HEK-TIYL cells, TEAD-Gal4/YAP UAS-luciferase luminescence. inhibition, % at 9.12 µM. actives 1.4% (n = 640,000). AID 1259422; in the data active = inhibition above about 32%;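 note: 0% = median of test compound wells and 100% = reference inhibitor wells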
FBW7 act = activators of human E3 ligase FBW7 | normalized activity (activation), % at 26.1 µM | Q969H0 | AlphaScreen FBW7–phospho-cyclin E peptide binding, activator screen | AID 1259310 | actives 0.13% (n = 650,000); in the data active = normalized activity above about 1.9%;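 note: purified mutant Fbw7 with reduced substrate affinity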
MITF primary = blocks human microphthalmia-associated transcription factor | O75030 | AlphaScreen MITF homodimerization, bead proximity signal | inhibition, % at 2.6 µM | actives 0.91% (n = 650,000) | AID 1259374; in the data active = inhibition above about 50%;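 note: 0% = vehicle wells with protein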
Target sequence (O75030 whole entry, looked up): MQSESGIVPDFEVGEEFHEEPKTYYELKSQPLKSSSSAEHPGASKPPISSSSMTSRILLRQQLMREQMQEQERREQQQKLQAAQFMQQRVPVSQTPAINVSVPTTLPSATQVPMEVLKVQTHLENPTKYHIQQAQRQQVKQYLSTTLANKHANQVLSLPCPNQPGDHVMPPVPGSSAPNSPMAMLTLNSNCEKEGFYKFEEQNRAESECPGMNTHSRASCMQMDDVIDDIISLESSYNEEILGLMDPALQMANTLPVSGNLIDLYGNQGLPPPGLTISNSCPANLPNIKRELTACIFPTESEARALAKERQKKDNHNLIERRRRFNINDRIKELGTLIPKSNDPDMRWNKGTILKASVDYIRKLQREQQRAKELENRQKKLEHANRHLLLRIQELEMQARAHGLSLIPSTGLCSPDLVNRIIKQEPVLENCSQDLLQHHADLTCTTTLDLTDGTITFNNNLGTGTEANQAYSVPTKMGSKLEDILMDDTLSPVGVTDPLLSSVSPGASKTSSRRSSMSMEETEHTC
* = called active by the depositor. Shown are actives, neighbours in structure and some others; about 3.5% of the full set was active somewhere.

SMILES	GPR151 ag	TEAD-YAP inh	FBW7 act	MITF primary
CC(C)(C)c1ccccc1Nc1ncnc2sccc12	1	2	0	-8
Oc1ccc(Nc2nc3nonc3nc2Nc2ccccc2)cc1	-2	-8	0	20
CCOC(=O)c1[nH]c(C)c(C(=O)Nc2ccc(F)cc2C)c1C	0	47*	0	8
Cc1nc(C)n(-c2ccc(Nc3nc(-c4cnn(C)c4)cc(N(C)C)n3)cc2)n1	-2	33*	0	15
CCN1/C(=C/c2cccc[n+]2C)Sc2ccccc21	2	46*	0	-2
CCOC(=O)CSC1=C(C#N)C(c2ccccc2F)CC(=O)N1 (centres undefined)	1	48*	0	14
COc1cc(NC(=O)c2cccc(-n3cc(NS(=O)(=O)Cc4ccccc4)cn3)c2)cc(OC)c1OC	-1	39*	0	9
CC(c1ccc([N+](=O)[O-])cc1)c1nc(-c2ccncc2)no1 (centres undefined)	-1	-3	0	13
COc1cc2c(c(OC)c1OC)-c1ccc(OC)c(=O)cc1[C@@H](NC(C)=O)CC2	-1	58*	0	16
COc1ccc(OC)c(C2C(C#N)=C(N)Oc3c2c(=O)[nH]c2ccccc32)c1 (centres undefined)	0	-5	0	1
O=C(Nc1ccc(F)c(F)c1)c1ccc(F)c(S(=O)(=O)NCc2ccco2)c1	0	38*	1	3
NNC(=O)/C(=C/c1ccc([N+](=O)[O-])cc1)NC(=O)c1ccco1	0	50*	0	-1
CCCCOCC(O)Cn1c2ccccc2c2ccccc21 (centres undefined)	-2	-6	0	6
CN1CCN(c2ncn(-c3ccc(Nc4nccc(-c5cc(F)cc(N(C)C)c5)n4)cc3)n2)CC1	0	35*	0	2
CCOc1ccc(C2C(C#N)=C(N)N(c3ccc(C)cc3)C3=C2C(=O)CCC3)cc1 (centres undefined)	0	57*	0	-9
COc1ccc(NC(=S)NC(=O)c2ccc(OC)c(OC)c2)c(OC)c1	2	-1	0	6
Nc1c(C(=O)Nc2nccs2)sc2nc3c(cc12)CCCC3	-1	77*	0	-19
Cc1cc(C)n(-c2nc3c(c(=O)n(C)c(=O)n3C)n2Cc2ccc(Cl)c(Cl)c2)n1	0	-3	0	1
CN(c1ccccc1)S(=O)(=O)c1ccc2c(c1)oc(=O)n2C	-1	56*	1	10
CC(=O)c1c(C)[nH]c(C(=O)N2CCN(c3ccccc3F)CC2)c1C	0	4	0	6
CCn1c(CSCc2ccc(F)cc2)nnc1SCC(=O)Nc1nc(C)cs1	0	9	0	-11
Cc1oc2cc(O)cc(O)c2c(=O)c1-c1ccc2c(c1)OCCCO2	0	43*	0	7
O=C(NCCNC(=O)c1ccn[nH]1)c1ccn[nH]1	-1	5	0	2
CC(=O)c1cccc(-c2cnn3c(NCc4cccs4)ccnc23)c1	-1	-7	0	15
CNc1ccc(Cl)cc1C(=O)c1cc(OC)c(OC)c(OC)c1	0	54*	0	15
SMILES	GPR151 ag	TEAD-YAP inh	FBW7 act	MITF primary
COc1cc(Nc2ccnc(-c3ccc(C(N)=O)cc3)n2)cc(OC)c1OC	-2	51*	0	14
CCOC(=O)c1c(-c2ccc(-c3ccccc3)cc2)csc1NC(=O)c1cccc(C)c1	0	5	0	-3
O=C(Nc1ccc(O)c(-c2nc3ccccc3s2)c1)c1ccccc1Oc1ccccc1	1	-1	0	-7
Cc1nc(C)n(-c2ccc(Nc3cc(-c4cnn(C)c4)ccn3)cc2)n1	-1	20	1	8
CCn1c(=O)cc(N2CCN(c3cccc(Cl)c3)CC2)[nH]c1=O	0	68*	0	-6
CC1(C)N=C(N)N=C(N)N1c1ccc(F)cc1	-1	6	0	1
COc1ccc(-c2cn3ccccc3n2)cc1Br	-7	-28	0	-3
Cc1nc2ccc(C(=O)NC3CCCCCC3)cc2nc1C	-7	50*	0	-16
Cc1ccc(OCC(=O)c2cc(C)n(-c3ccccc3)c2C)c([N+](=O)[O-])n1	0	50*	0	1
CN1C(=O)/C(=C/c2cc(Cl)ccc2O)NC1=S	2	62*	0	-7
CCN(c1ccccc1)S(=O)(=O)c1ccc2c(c1)oc(=O)n2C	0	7	0	-10
CC(/C=N\NC(=O)c1ccccn1)=C\c1ccccc1	-4	34*	0	10
CC(C)CNc1cc(N2CCOCC2)c2noc3c2c1C(=O)c1ccccc1-3	-1	3	0	52*
O=C1CC(c2ccc(Cl)cc2)CC2=C1C(c1ccc3c(c1)OCO3)Nc1ccccc1N2 (centres undefined)	-1	8	1	20
O=C(CSc1nnc2sc3ccccc3n12)NCc1ccccc1	1	46*	0	8
O=C(c1cc(Cl)ccc1[N+](=O)[O-])n1cnc2ccccc21	-1	9	1	15
COc1ccc(Cc2nnc(NCc3ccco3)[nH]c2=O)cc1	1	58*	0	7
CCOC(=O)c1[nH]c(C)c(C(=O)Nc2ccc(C)cc2C)c1C	0	51*	0	10
COc1ccc(CNCCN2CCOCC2)cc1	-1	-5	0	-5
Cc1nnc(SCc2ccc(Cl)cc2)nc1/C=C/N(C)C	0	8	0	12
COc1ccc(CC(=O)Nc2ccc(OC)c(Cl)c2)cc1	-1	-21	0	-2
O=C(c1cccc(F)c1F)N1CCc2c([nH]c3ccccc23)C1c1ccc2c(c1)OCO2 (centres undefined)	2	11	0	8
CC(=O)OC1c2ccccc2NC(c2ccccc2)C1(C)C (centres undefined)	1	-6	0	-6
CCCCNc1nc(CC(=O)OC)nc2sc(C)c(C)c12	0	-27	0	-1
COc1cccc(CNC(=O)NC23CC4CC(CC(C4)C2)C3)c1	-2	-13	0	-3
CCOC(=O)c1c(Cl)nc(Cl)c(Cl)c1Nc1ccc(OC)cc1	1	47*	0	0
COc1cc(C(=O)Oc2ccc([N+](=O)[O-])c3cccnc23)cc(OC)c1OC	1	6	0	15
Cc1ccc(NC(=O)Cn2c(-n3nc(C)cc3C)nc(C)cc2=O)cc1	-1	43*	1	4
CCOC(=O)c1ccccc1NC(=O)CSc1nnc(Cc2ccc(Cl)cc2)o1	-1	-2	0	-10
